# Reference: PubChem BioAssay AID2551 (National Center for Advancing Translational Sciences (NCATS), 2010)
# Hit rate of the full screen: of about 310,000 compounds, about 17,000 (5.5%) were called active. Where a call stands in place of a potency, no number is given. About 11% were inconclusive and are not listed. The call rests on the fitted dose curve; in most records, active means well fitted inhibition curve with a large enough effect; inconclusive means small, poorly fitted or top-dose-only effect, or effect the other way; inactive means no such curve, though single readings can be large or run the other way. This excerpt belongs to a sample that is enriched for actives.
# Molecular target: Nuclear receptor ROR-gamma (Mus musculus) (UniProt P51450)
# Sequence (P51450 whole entry, looked up): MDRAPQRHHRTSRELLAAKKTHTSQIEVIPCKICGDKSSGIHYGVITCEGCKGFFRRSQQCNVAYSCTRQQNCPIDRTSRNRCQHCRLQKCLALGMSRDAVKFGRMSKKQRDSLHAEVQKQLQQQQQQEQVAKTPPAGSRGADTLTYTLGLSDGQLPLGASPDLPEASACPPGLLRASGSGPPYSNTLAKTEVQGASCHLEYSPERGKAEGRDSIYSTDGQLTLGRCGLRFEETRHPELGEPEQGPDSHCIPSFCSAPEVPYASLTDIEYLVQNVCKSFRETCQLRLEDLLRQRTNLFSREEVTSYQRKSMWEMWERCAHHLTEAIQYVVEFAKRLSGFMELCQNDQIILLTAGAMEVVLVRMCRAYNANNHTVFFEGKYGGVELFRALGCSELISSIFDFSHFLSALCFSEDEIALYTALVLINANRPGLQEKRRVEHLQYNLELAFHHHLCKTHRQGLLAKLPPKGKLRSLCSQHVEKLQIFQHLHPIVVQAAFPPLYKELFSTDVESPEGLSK
# Test: qHTS for inhibitors of ROR gamma transcriptional activity; further: nearly all actives have a fitted effect of over 60% in size
# Conditions: Drosophila S2 Gal4-RORgamma UAS-luciferase reporter, 20 h; series mostly up to 53.6 µM
# Outline: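 Compounds are pin-transferred onto Drosophila Schneider cells expressing a copper-inducible Gal4–ROR gamma transactivation domain fusion. After 1 hr, copper sulfate is added to 700 uM final; luciferase is read 20 hr later.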
# Potency means the concentration at half of the fitted maximal effect.
Structure (SMILES),Potency,"activity change, negative = inhibition"
CCOC(=O)CSc1nc(N2CCOCC2)c2c(c1C#N)CC(C(C)C)OC2 (stereo unspecified),inactive,–
CC(=O)Nc1ccc(NC(=S)NC(=O)/C=C/c2ccccc2)cc1,inactive,–
O=C(CCSc1ccccc1)NCCSc1ccccn1,inactive,–
O=C(NCc1ccc2c(c1)OCO2)c1ccc2c(c1)C(=O)N(CC1CCCO1)C2=O (stereo unspecified),inactive,–
COc1ccccc1N(CC(=O)Nc1ccccc1C(=O)N1CCCC1)S(C)(=O)=O,inactive,–
NC(=O)c1ccccc1NC(=O)c1ccccc1F,inactive,–
N#C/C(=C\c1cccnc1)C(=O)Nc1ccc(SC(F)F)cc1,inactive,–
COc1ccc(-c2nn(-c3ccccc3)cc2/C=N/Nc2ccccn2)cc1OC,7.08 µM (active),–
CCOC(=O)CSc1nnc(CNC(=O)c2cccs2)n1-c1ccccc1,inactive,–
COc1ccc(Cl)cc1NS(=O)(=O)c1cccc(C(=O)NCC2CCCO2)c1 (stereo unspecified),inactive,–
COc1cc(NC(=O)C2CC(c3ccccc3O)=NO2)c(OC)cc1Cl (stereo unspecified),inactive,–
CC1CC(C)CN(CCOc2cccc3ccccc23)C1 (stereo unspecified),inactive,–
CCCCOc1ccc(-c2nnc(-c3ccco3)o2)cc1,inactive,–
Cc1onc(-c2ccccc2)c1C(=O)N1CCOCC1,inactive,–
Cc1cccc(NC(=S)NC(=O)c2ccc(Br)o2)c1,2.82 µM (active),–
Cc1cnc(CN(C)C(=O)CC2C(=O)NCCN2Cc2cccc(F)c2F)[nH]1 (stereo unspecified),inactive,–
CN(C)c1ccc(CNC(=O)CN2C(=O)COc3ccc(S(=O)(=O)N4CCCC4)cc32)cc1,inactive,–
Cc1ccc(SCc2c(C(=O)N/N=C/c3cccnc3)nnn2-c2nonc2N)cc1,inactive,–
O=C(NCCCN1CCOCC1)C1CCCN(S(=O)(=O)N2CCCCC2)C1 (stereo unspecified),inactive,–
COc1ccc(C(CNC(=O)COc2ccc([N+](=O)[O-])cc2)N2CCCCC2)cc1 (stereo unspecified),inactive,–
CCn1c(=N)n(CC(=O)c2cccc(OC)c2)c2ccccc21,6.31 µM (active),–
Cc1ccc2cc(C)c(N3CCN(c4ccc(F)cc4)CC3)nc2c1,inactive,–

Structure (SMILES),Potency,"activity change, negative = inhibition"
C/C(=N\Nc1ncc(Cl)cc1Cl)c1cccs1,10 µM (active),–
O=S(=O)(c1ccc(F)cc1)N1CCN=C1SCc1cccc(F)c1,inactive,–
Cc1cc2oc(=O)cc(CN3CCN(Cc4ccccc4)CC3)c2cc1C,inactive,–
CCCCc1ccc(NC(=S)NCCCN2CCOCC2)cc1,10 µM (active),–
Cn1c(=O)c2ccccc2n(CC(=O)Nc2ccc3c(c2)OCCO3)c1=O,inactive,–
COc1ccc(S(=O)(=O)N(C)CC(=O)N2CCCC2)cc1,–,-15.8% [at 1.91 µM] (inactive)
Cc1cccc(CCNS(=O)(=O)c2ccc3c(c2)NC(=O)CO3)c1,inactive,–
Cc1ccc(Cl)cc1NC(=S)N(CCN(C)C)Cc1cccs1,11.2 µM (active),–
CCOc1cc(NC(=S)NCCCOC)c(OCC)cc1NC(=O)c1ccco1,20 µM (active),–
COc1cccc(NC(=O)CCc2nnc3ccc(N4CCC(C)CC4)nn23)c1,inactive,–
Cc1cc(N2C(=O)C(O)=C(C(=O)c3ccc(C)o3)C2c2ccc(OCc3ccccc3)cc2)no1 (stereo unspecified),inactive,–
Cc1ccc(C)c(NC(=O)NNC(=O)c2ccc3ccccc3c2O)c1,inactive,–
Cc1ccccc1-c1nc(CS(=O)(=O)CC(=O)NC(C)c2ccccc2)c(C)o1 (stereo unspecified),inactive,–
C=C(C)CNC(=S)/N=c1\scc(C)n1CC,7.94 µM (active),–
CCOc1ccc(C)cc1S(=O)(=O)NC1CCCCCC1,inactive,–
COc1ccc(OC)c(NC(=O)c2ccc3c(c2)C(=O)N(c2ccc(OC(C)=O)cc2)C3=O)c1,inactive,–
CCOc1ccc(NC(=S)N2CCC(NC(=O)c3ccccc3)CC2)cc1,inactive,–
O=Cc1cn(Cc2ccccc2)nc1-c1cccnc1,inactive,–
COc1cc(C(=O)Nn2c(CC(C)C)nc3ccccc3c2=O)cc(OC)c1OC,–,-37% [at 1.91 µM] (inactive)
CCn1c(C(C)C)n[nH]c1=S,inactive,–
COc1ccc(/C=N/NC(=O)c2ccc(Cl)cc2)cc1COC(C)=O,inactive,–
O=C1COc2ccc(S(=O)(=O)Nc3ccc(OC(F)(F)F)cc3)cc2N1,inactive,–

Structure (SMILES),Potency,"activity change, negative = inhibition"
CCOc1ccc2nc(Nc3nc4ccc(NC(C)=O)cc4s3)sc2c1,3.16 µM (active),–
CCCCC(=O)Nc1nnc(S(=O)(=O)N(C)Cc2ccco2)s1,inactive,–
O=C(Cn1nnc(-c2ccccc2)n1)NCc1ccc2c(c1)OCO2,inactive,–
COc1ccc(N(CC(=O)Nc2cc(OC)ccc2OC)S(=O)(=O)c2c(C)noc2C)cc1,inactive,–
COCCN(CCOC)S(=O)(=O)c1ccc(/C(O)=C(\C#N)c2nc3ccccc3[nH]2)cc1,12.6 µM (active),–
COC(=O)CN1C(=O)[C@H]2[C@@H](/C=C/c3ccccc3)N3C(=O)CN(Cc4ccccc4)C(=O)[C@@]3(Cc3ccccc3)[C@H]2C1=O,inactive,–
CCS(=O)(=O)N1Cc2ccccc2CC1C(=O)Nc1nc2ccc(F)cc2s1 (stereo unspecified),4.47 µM (active),–
N#CC1=C(SCc2ccccc2)NC(=O)C(C#N)C12CCCC2 (stereo unspecified),–,26.7% [at 0.365 µM] (inactive)
Cc1ccccc1OCC(=O)N(Cc1cccc(F)c1)C1CCS(=O)(=O)C1 (stereo unspecified),inactive,–
COc1ccc(C(=O)CCc2ccccc2O)c(OC)c1,–,3.95% [at 1.91 µM] (inactive)
C=CCN1C(=O)C(Cc2cccc(Cl)c2)S/C1=N/N=C/c1ccco1 (stereo unspecified),inactive,–
COc1ccc(-c2csc3ncnc(N4CCN(S(=O)(=O)c5ccccc5C#N)CC4)c23)cc1,inactive,–
CCc1ccccc1NC(=S)Nc1cc(OC)c(NC(=O)C(C)C)cc1OC,–,-14.6% [at 1.91 µM] (inactive)
COc1ccccc1NC(=O)/C=C/C(=O)O,inactive,–
Cc1ccc(CS(=O)(=O)c2ncc(Cl)c(C(=O)Nc3nnc(C)s3)n2)cc1,14.1 µM (active),–
Cc1cc(OCC(=O)NCC(O)c2ccccc2)c2c(C)c(C)c(=O)oc2c1 (stereo unspecified),inactive,–
CCN(CC)CCn1c(N)c(S(=O)(=O)c2ccccc2)c2nc3ccccc3nc21,inactive,–
COC(=O)c1nc(NC(=O)c2ccccc2)n[nH]1,inactive,–
NC(=O)C1CCCN(CC(=O)N2CCN(c3ccccc3)CC2)C1 (stereo unspecified),inactive,–
CC(=O)Nc1ccc(S(=O)(=O)Nc2cc(C)cn(Cc3ccc(C)cc3)c2=O)cc1,inactive,–
COCCCNC(=O)c1c(F)c(F)c(F)c(F)c1F,inactive,–
CN(C(=O)c1ccno1)c1nnc(-c2cccnc2)s1,inactive,–

Structure (SMILES),Potency,"activity change, negative = inhibition"
O=S1(=O)CCOC[C@H](CC2CCCCC2)N1Cc1ccc(F)cc1,inactive,–
CC(=O)Nc1ccc(S(=O)(=O)N2CCC(C(=O)NC3CC3)CC2)cc1,inactive,–
O=C(CCN1CCN(C/C=C/c2ccccc2)CC1)Nc1ccccc1Cl,inactive,–
C=CCn1c(CCc2ccc(OC(C)C)cc2)n[nH]c1=S,inactive,–
Cc1c(CN2CCC(CO)(CCOc3ccccc3)CC2)[nH]c2ccc(Cl)cc12,11.2 µM (active),–
OC(CNC1CCCC1)COc1ccc(F)cc1 (stereo unspecified),inactive,–
COCC1CCN(C(=O)C2CCC(=O)N(Cc3cccc(C(F)(F)F)c3)C2)CC1 (stereo unspecified),inactive,–
COc1ccccc1NC(=O)C1=C(C)Nc2ncnn2C1c1ccc(C)o1 (stereo unspecified),inactive,–
O=C(CSc1ccc(-c2ccco2)nn1)Nc1cccc(F)c1,inactive,–
COc1ccc(NC(=O)CSCc2ccc([N+](=O)[O-])cc2)cc1OC,inactive,–
COC(=O)c1c(NC(=O)C2CC(C)=C(C)CC2C(=O)O)sc2c1CCCCC2 (stereo unspecified),inactive,–
CCSCc1nc(N)nc(NCCc2ccccc2)n1,inactive,–
COC(=O)c1ccc2c(C(C)(C)O)c(C(C)(C)O)[nH]c2c1,inactive,–
COC(=O)c1ccccc1NC(=O)c1ccccc1NS(C)(=O)=O,inactive,–
O=C(c1ccc(F)cc1)N1CCCC(C(=O)N2CCCCC2)C1 (stereo unspecified),inactive,–
CS(=O)(=O)N(CC(=O)N1CCN(Cc2ccccc2)CC1)c1ccc2c(c1)OCCO2,inactive,–
COCc1ccc(CN2CCC(Oc3ccc(C(=O)NCc4ccccn4)cc3)CC2)o1,inactive,–
O=C(NNC(=S)NCCCN1CCOCC1)c1ccncc1,inactive,–
O=C(CCNc1n[nH]c(=O)[nH]c1=O)N/N=C\c1ccc(Br)cc1,inactive,–
CCCc1[nH]nc2c1C(c1ccc(Br)s1)C(C#N)=C(N)O2 (stereo unspecified),12.6 µM (active),–
C=CCn1c(-c2sc(-c3ccccc3)nc2C)n[nH]c1=S,2.51 µM (active),–
CCCCn1c(=S)[nH]c2cc(S(=O)(=O)N3CCCCC3)ccc21,11.2 µM (active),–

Structure (SMILES),Potency,"activity change, negative = inhibition"
CCCNC(=O)COc1coc(CN2CCN(Cc3ccccc3)CC2)cc1=O,inactive,–
CCCn1c(=S)[nH]c2ccc(C(F)(F)F)cc21,inactive,–
N#Cc1cc([N+](=O)[O-])ccc1Oc1cccc(/C=N/NC(=O)c2ccc(Cl)cc2)c1,inactive,–
CCNC(=O)N1c2ccccc2Sc2ccccc21,inactive,–
CC(C)c1nc(SCC(=O)Nc2cccc(C(=O)O)c2)c2c3c(sc2n1)CCCC3,inactive,–
Cc1ncoc1C(=O)N1CCCC(C(=O)c2ccc3c4c(cccc24)CC3)C1 (stereo unspecified),inactive,–
COc1cccc(/C=N/Nc2ncc(C(F)(F)F)cc2Cl)c1O,1.26 µM (active),–
S=c1[nH]cc(-c2ccc(Cl)cc2)n1-c1ccccc1,inactive,–
COc1ccc(Cn2c(=O)cc(C)[nH]c2=S)cc1,11.2 µM (active),–
COc1ccc(C(=O)NNC(=O)c2cc(C)[nH]n2)cc1,inactive,–
CCCc1nc(SCC(=O)Nc2ccc(S(=O)(=O)N(C)C)cc2)c2ccccc2n1,–,7.51% [at 10 µM] (inactive)
COCc1nc2ccccc2n1Cc1ccccc1Br,6.31 µM (active),–
C/[N+]([O-])=C\c1ccc([N+](=O)[O-])o1,11.2 µM (active),–
CN(NS(=O)(=O)c1cccs1)c1ncc(C(F)(F)F)cc1Cl,5.62 µM (active),–
O=C(O)CCCc1ccccc1,inactive,–
Cc1cc(C)c(C2C3=C(Nc4c2c(C)nn4-c2ccccn2)c2ccccc2C3=O)c(C)c1 (stereo unspecified),2.51 µM (active),–
Cc1ccc(NC(=O)CN(C)Cc2ccc(F)cc2)c([N+](=O)[O-])c1,inactive,–
O=C(CN1CCN(c2ccc(Cl)cc2)CC1)NCc1cccs1,inactive,–
